# High-throughput results deposited in PubChem BioAssay by National Center for Advancing Translational Sciences (NCATS).
# ClpP mod: qHTS Assay for Activators of ClpP. Potency, µM (highest dose often 57.5 µM). 1.9% of 340,000 active. purified B. subtilis ClpP, FRET peptide cleavage, 20 min. ATP-dependent Clp protease proteolytic subunit (Bacillus subtilis (strain 168)), P80244; active means well fitted falling curve with a large enough effect; inconclusive means small, poorly fitted or top-dose-only effect; inactive means no such curve, though single readings can be large or run the other way; further: the source files actives as falling curves though it sought activators and does not explain the sign; nearly all actives have a fitted effect of over 65% in size
#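 FRET quenching reversal measured ClpP activation: 10 microg/mL B. subtilis ClpP at pH 8 with the FRET-FV decapeptide, read at 430 nm after 320 nm excitation. The 20-min minus 0-min signal was scaled between DMSO/no-enzyme wells and ADEP (5.8 microM final).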
# RXFP1 antagonist: antagonists of human relaxin receptor RXFP1; activity change, negative = inhibition, % at 57.5 µM; HEK293-RXFP1, relaxin-stimulated cAMP HTRF, 30 min; active compounds read low; 0.59% of 350,000 active; Q9HBX9;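 active means activity change of -60% or lower, but not beyond a set lower limit; inconclusive means change between -60% and -40%, or beyond the set limit; inactive means change above -40%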
# Target sequence (Q9HBX9 whole entry, looked up): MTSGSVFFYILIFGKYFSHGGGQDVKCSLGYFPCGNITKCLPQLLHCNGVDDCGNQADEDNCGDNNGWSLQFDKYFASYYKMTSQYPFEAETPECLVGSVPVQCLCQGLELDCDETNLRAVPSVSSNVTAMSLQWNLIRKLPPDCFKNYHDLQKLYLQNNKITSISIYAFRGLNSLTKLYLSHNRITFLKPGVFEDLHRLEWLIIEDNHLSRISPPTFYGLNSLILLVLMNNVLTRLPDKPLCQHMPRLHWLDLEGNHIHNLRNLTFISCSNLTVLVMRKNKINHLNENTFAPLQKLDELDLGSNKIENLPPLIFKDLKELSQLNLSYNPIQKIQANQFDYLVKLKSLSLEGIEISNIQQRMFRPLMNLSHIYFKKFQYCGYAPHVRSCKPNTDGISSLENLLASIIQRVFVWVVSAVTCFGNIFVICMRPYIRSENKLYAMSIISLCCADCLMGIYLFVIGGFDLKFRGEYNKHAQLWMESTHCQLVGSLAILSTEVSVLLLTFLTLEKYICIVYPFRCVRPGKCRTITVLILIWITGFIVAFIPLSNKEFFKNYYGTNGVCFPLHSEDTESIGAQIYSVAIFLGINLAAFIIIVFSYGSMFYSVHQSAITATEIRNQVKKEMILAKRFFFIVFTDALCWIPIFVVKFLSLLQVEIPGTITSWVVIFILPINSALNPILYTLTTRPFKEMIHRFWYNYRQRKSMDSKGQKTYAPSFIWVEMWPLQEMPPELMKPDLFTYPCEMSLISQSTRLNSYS
# Akt phos inh: blocks phosphorylation of Akt. 0.32% of 360,000 active. AID 651550. activity change, % for hits at 50 µM. Neuro2A IGF-stimulated pAkt S473 HTRF, 20 min; active compounds read low; in the data active means activity change below about -80%; inconclusive means mostly about -51% to -80%
#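 Neuro2A cells (4,500/well, DMEM with 0.5% FBS) were treated with compound at a single 50 µM final concentration, stimulated with 6 nM IGF for 20 min at 37 °C, and lysed. Phospho-Akt Ser473 was read by HTRF as 665/615 ratio ×10^4.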
# gsp antag: gsp mutant antagonism; Potency, µM (highest dose often 76.9 µM), usual class: inhibitors; 0.4% of 340,000 active; gsp-mutant cells, cAMP HTRF, 30 min; AID 624288; calls by dose curve; cell line not stated here;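 further: intracellular cAMP measured with PDE inhibitor Ro 20-1724 present during compound exposure; nearly all actives have a fitted effect of over 65% in size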
#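 G418-selected cells were plated in DMEM/10% FBS for 16-24 h at 37C, then treated with compounds plus the PDE inhibitor […] (300 uM solution added) for 30 min at 37C. Intracellular cAMP was measured by HTRF after 30 min lysis at room temperature.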
# gsp agonist: agonists of gsp mutant (McCune-Albright syndrome). AID 624287. gsp mutant cells, cAMP HTRF, 30 min. 0.13% of 340,000 active. Potency, µM (highest dose often 76.9 µM), actives largely listed as activators; active means well fitted activation curve with a large enough effect; inconclusive means small, poorly fitted or top-dose-only effect, or another doubt; inactive means no such curve, though single readings can be large or run the other way; cell line not stated here;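 further: phosphodiesterase inhibitor Ro 20-1724 added with compounds to block cAMP breakdown; nearly all actives have a fitted effect of over 60% in size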
#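 Cells stably selected in G418 were plated at 2000/well, grown 16-24 hr, then given compounds in DMSO with the PDE inhibitor […] (300 uM solution added) for 30 min at 37C; cAMP was read by HTRF.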
# RXFP1 agonist: RXFP1 (human) receptor agonism; 0.3% of 370,000 active; HEK293T-RXFP1 cAMP TR-FRET, 30 min; response scale: percent of porcine relaxin response, buffer zero; Q9HBX9; Potency, µM (series often up to 57.5 µM), most hits filed as activators; active means well fitted activation curve with a large enough effect; inconclusive means small, poorly fitted or top-dose-only effect; further: nearly all actives have a fitted effect of over 60% in size
#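 cAMP rise read by TR-FRET after 30 min, 37C compound exposure (up to 58 uM) in RXFP1-transfected HEK293 cells with Ro 20174 present. EC50 from Hill-equation fits, with 29 nM porcine relaxin as 100% and buffer as basal.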
# Hits are given with their value; . = inactive; ? = inconclusive; / = no result shown; [ ] = remark or other dose. The list is not random: actives were taken first. Their share in the collection is about 2.7%.
SMILES,ClpP mod,RXFP1 antagonist,Akt phos inh,gsp antag,gsp agonist,RXFP1 agonist
CCNC(=S)N(Cc1ccco1)Cc1cc2cc3c(cc2[nH]c1=O)OCCO3,28.2µM,.,.,.,.,.
Cc1ccc(NC(=O)CSC(N)=O)cc1Cl,.,.,.,.,.,.
O=C(N/N=C/c1ccc(O)cc1)c1csc2ccccc12,.,.,-107%,.,.,.
CCN(CC(=O)Nc1c(F)cccc1F)C(=O)c1ccc(C(F)(F)F)cc1,.,.,.,.,.,.
O=C(CCS(=O)(=O)c1nc(-c2cccs2)cc(C(F)(F)F)n1)Nc1cccc(O)c1,.,?,/,/,/,.
Cc1cc(=S)c2cccc(C)c2[nH]1,/,.,.,.,.[15.4 µM],22µM
O=C(C1=C(O)C(=O)N(c2nccs2)C1c1ccccc1)c1cc2ccccc2o1 (stereo not given),/,.,.,.,?,16µM
O=C(NC1CCCC1)c1cc(COc2ccc3ncccc3c2)on1,.,.,.,.,.,.
COc1ccc(C(CCNCc2ccc(F)cc2)c2ccc(F)cc2)cc1 (stereo not given),.,.,.,.,.,.
CN(C)c1ccc(/C=C2\C(Cl)=Cc3ccccc32)cc1,.,/,/,/,/,/
c1ccc(-n2nnnc2SCc2cn3ccccc3n2)cc1,.,.,.,.,.,.
NS(=O)(=O)c1ccc(NC(=O)c2nc(S(=O)(=O)Cc3ccccc3F)ncc2Cl)cc1,.,/,/,/,/,/
Cc1cc(C)c2cc(CN(CCCN(C)C)C(=S)NCc3ccccc3)c(=O)[nH]c2c1,.,.,.,.,.[15.4 µM],.
O=C(Nc1cccc(-c2cn3ccccc3n2)c1)c1ccccc1,.,.,.,.,.[15.4 µM],.
Cc1nonc1NC(=O)c1ccc(Cl)c(S(=O)(=O)N2CCCCC2)c1,.,.,-98%,.,.,.
COc1cc(Cl)c(S(=O)(=O)NCCCn2ccnc2)cc1Cl,/,.,.,.,.,.
Cc1cc2c(=O)oc(-c3ccccc3Br)nc2s1,.,.,.,35µM,.[15.4 µM],.
CCOc1ccc2oc(C(=O)OCC(=O)NC3CCCC3)c(C)c2c1,.,.,.,.,.,.
Cc1cccc(-c2cc3nc(C)cc(NCCCN(C)C)n3n2)c1,32µM,.,/,.,.,.
Cc1ccc(NC(=O)c2sc(Cl)nc2-c2ccccc2)cc1,.,.,.,.,.,.
CCC(C)n1c(SCC(=O)NC2CCCC2)nc2ccccc2c1=O (stereo not given),.,.,.,.,.[15.4 µM],.
COc1ccc(N2CCN(c3cc(C)c4ccc(C)cc4n3)CC2)cc1,.,.,.,.,.[15.4 µM],.
COc1ccc(CNCCC(c2ccc(F)cc2)c2ccc(OC)cc2)cc1 (stereo not given),28.2µM,.,.,.,.,.
Cc1ccc(-c2cc(C(=O)N3CCCC(C(F)(F)F)C3)c3ccccc3n2)o1 (stereo not given),16µM,.,.,.,.,.
COc1ccc(-c2csc(NC(=O)c3ccccc3F)c2C(=O)O)cc1,.,.,.,.,.,.
CC(=O)c1cn(CC(=O)Nc2c(C)cccc2C)c2ccccc12,.,.,.,.,.,.
CCN1CCc2c(C#N)c(N3CCCCC3)nc(N3CCOCC3)c2C1,8.9µM,.,.,.,.,.
COC(=O)c1ccccc1NC(=O)c1cn(-c2ccc(C)c(C)c2)c(=O)c2ccccc12,?,.,.,.,.,.
CCC(=O)Nc1ccc(N2CCCCC2)c(C(=O)Nc2ccccc2C)c1,.,.,.,.,?,.
S=C(Nc1ccccc1Cl)NC1CCCCCC1,.,.,.,.,.,.
